Shown are actives, neighbours in structure and some others; about 2.8% of the full set was active somewhere.
HepG2 viability: qHTS for Inhibitors of TGF-b: Cytotox Counterscreen; HepG2 CAGA-GFP viability, ATP luminescence, 18 h; Potency, µM (highest dose often 46.1 µM), for the others: at the highest dose activity change, negative = cytotoxicity, most hits filed as cytotoxic; 0.76% of 410,000 active; AID 588856, 2011; note: potency is the fitted concentration of half-maximal effect
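CellTiter-Glo luminescence gave cytotoxicity after 18 hours at 37 degrees C. The cells were HepG2 CAGA-GFP in 1% FBS DMEM, stimulated with 500 pg/mL TGF-beta after compound addition. %Activity was normalised to no-cell wells (complete cell-killing) and DMSO (no toxicity), and curves were fitted and classified.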
ATXN2 expr inh: Primary qHTS for Inhibitors of ATXN expression. HEK-293 ATXN2-luciferase reporter, luminescence, 24 h. Potency, µM (doses to about 57 µM), inactives show at the highest dose activity change, negative = inhibition, actives largely listed as inhibitors. 0.72% of 360,000 active; note: potency is the fitted concentration of half-maximal effect; % is set by controls: 0 for no effect and ±100 for the full control effect; nearly all actives have a fitted effect of over 55% in size
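ATXN2-luciferase reporter cells (luciferase flanked by upstream and downstream ATXN2 gene portions) were treated 24 h at 37 °C with compounds at up to 57 uM. SteadyGlo luminescence gave expression; GF-AFC fluorescence gave viability.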
Six1-Eya2 blk: qHTS Assay for Inhibitors of the Six1/Eya2 Interaction | activity change, % (concentration not given with the values) | AlphaScreen GST-Six1/His-Eya2 binding, biochemical; stronger effect = lower value | 0.56% of 360,000 active | Homeobox protein SIX1 (Homo sapiens) + Protein phosphatase EYA2 (Homo sapiens), …; in the data active = activity change below about -65%; inconclusive = mostly about -30% to -63%; note: % is set by controls: 0 for no effect and ±100 for the full control effect
Target sequence (O00167 whole entry, looked up): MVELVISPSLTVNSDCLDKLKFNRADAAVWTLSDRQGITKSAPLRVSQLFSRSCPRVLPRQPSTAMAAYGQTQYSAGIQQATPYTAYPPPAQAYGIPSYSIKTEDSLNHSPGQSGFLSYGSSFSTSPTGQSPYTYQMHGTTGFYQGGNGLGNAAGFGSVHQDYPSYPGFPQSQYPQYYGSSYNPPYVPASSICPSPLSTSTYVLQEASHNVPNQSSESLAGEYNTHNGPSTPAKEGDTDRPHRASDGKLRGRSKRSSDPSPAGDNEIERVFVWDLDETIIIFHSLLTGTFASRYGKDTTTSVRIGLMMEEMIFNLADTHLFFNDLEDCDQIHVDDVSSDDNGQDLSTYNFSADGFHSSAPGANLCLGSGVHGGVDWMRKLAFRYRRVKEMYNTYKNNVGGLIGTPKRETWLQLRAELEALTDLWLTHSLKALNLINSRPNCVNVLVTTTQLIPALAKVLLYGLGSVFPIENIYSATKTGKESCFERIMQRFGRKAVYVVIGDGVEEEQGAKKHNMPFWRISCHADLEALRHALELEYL
Target sequence (Q15475 whole entry, looked up): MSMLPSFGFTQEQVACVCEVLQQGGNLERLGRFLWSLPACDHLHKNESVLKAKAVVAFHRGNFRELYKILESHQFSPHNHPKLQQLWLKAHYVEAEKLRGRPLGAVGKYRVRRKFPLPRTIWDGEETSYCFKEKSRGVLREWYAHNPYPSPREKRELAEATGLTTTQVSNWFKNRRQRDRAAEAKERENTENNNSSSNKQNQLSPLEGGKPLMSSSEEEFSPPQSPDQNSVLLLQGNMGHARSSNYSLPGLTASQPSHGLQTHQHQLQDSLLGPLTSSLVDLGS
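AlphaScreen luminescence read after one hour at 37 °C in darkness. Pin-transferred compounds met GST-Six1 and His-Eya2 protein (5X stock 250 nM/500 nM) plus glutathione donor and Ni-chelate acceptor beads (5X, 50 ug/mL).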
CtBP-E1A inh: qHTS Assay for Inhibitors of the CtBP/E1A Interaction; CtBP / adenovirus E1A interaction (AlphaScreen); AlphaScreen GST-E1A/His-CtBP binding, 1536-well; stronger effect = lower value; activity change, % (test concentration not listed); 0.49% of 340,000 active; AID 651724, 2012; in the data active = activity change below about -65%; inconclusive = mostly about -30% to -63%; note: % is set by controls: 0 for no effect and ±100 for the full control effect
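In 5 uL wells, 23 nL compound meets equimolar GST-E1A and His-CtBP (5X stock 125 nM each) for 2 h, 37 °C. Beads (5X, 50 ug/mL) then 1 h, 37 °C, dark.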
TGFb SMAD3 inh: qHTS for Inhibitors of TGF-b; HepG2 CAGA-GFP TGF-b/SMAD3 reporter, GFP fluorescence, 18 h; TGF-beta stimulated, 500 pg/mL final; Potency, µM (highest dose often 46.1 µM), for the others: at the top dose activity, negative = inhibition, most hits filed as inhibitors; 1.2% of 410,000 active; AID 588855, 2011; note: potency is the fitted concentration of half-maximal effect; % is set by controls: 0 for no effect and ±100 for the full control effect; nearly all actives have a fitted effect of over 65% in size
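Using HEPG2 CAGA-GFP reporter cells at 1000 cells/well, we pinned test compounds, stimulated with recombinant TGF-beta (500 pg/mL final) and measured total well GFP after 18 h.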
S2 tox: Viability Counterscreen for Primary qHTS for Inhibitors of ATXN expression | S2 cells (HEK-293 line with an ATXN2-luciferase reporter) viability, CellTiter-Fluor protease fluorescence, 24 h | Potency, µM (top dose mostly 56.7 µM), usual class: cytotoxic | 0.49% of 400,000 active; note: potency is the fitted concentration of half-maximal effect; nearly all actives have a fitted effect of over 40% in size
An asterisk follows results filed as active; i = inactive; ? = inconclusive; . = no result shown; ! = a repeat was not active; [ ] = remark or other dose. Unless noted, calls come from the whole dose curve; as a rule, active = well fitted curve in the direction sought with a large enough effect; inconclusive = small, poorly fitted or top-dose-only effect, or another doubt; inactive = no such curve, though single readings can be large; an effect the other way counts as inactive or inconclusive.

SMILES	HepG2 viability	ATXN2 expr inh	Six1-Eya2 blk	CtBP-E1A inh	TGFb SMAD3 inh	S2 tox
CCc1ccccc1NC(=O)CSc1nc2n[nH]c(C)c2c(=N)n1-c1cccc(OC)c1	-33.9%	4.8%	?	-69.9*	-0.6%	i
CCOC(=O)c1c(-c2ccccc2)oc2cc(CN(C)C)c(O)c(CN(C)C)c12	-47.7%	14.1µM*	-12.1	-9.5	-4.8%	i
COC(=O)c1ccc(OC(=O)c2cccs2)cc1	5.7%	-3.0%[11.3 µM]	-67.5*	4.3	-8.7%	i
CCCCCc1cc[n+](CC(=O)c2ccccc2)cc1	-32.4%	.	.	.	0.5%	.
CCOC(=O)c1ccc(N2C(=O)c3[nH]nc(-c4ccc(OCC)cc4)c3C2c2cccs2)cc1 (stereo not drawn)	-20.4%	?	.	.	?	?
CCCCOc1ccc(C(=O)Nc2ccc3c(c2)N(C(C)=O)CCC3)cc1	-6.2%	.	.	.	6.0%	.
CC(C)NC(=O)Nc1ccc2c(c1)C(=O)N([C@H](C)CO)C[C@H](C)[C@@H](CN(C)Cc1ccc(C(F)(F)F)cc1)OCCCC[C@H](C)O2	-35.9%	?	4.9	-3.5	15.8µM*	.
COc1cc2[nH]c(=S)nc(NCc3cccc(Cl)c3)c2cc1OC	-29.4%	.	?	.	?	i
COCCNC(=O)c1cn(C2CCN(C3CCCC3)CC2)nn1	.	.	.	.	.	i
CCn1c2ccccc2c2cc(NC(=O)COC(=O)C3CCC(=O)N3)ccc21 (stereo not drawn)	2.0%	17.8µM*	-9.4	-0.1	5.3%	i
O=C(O)c1cc(O)c2c(c1)C(=O)c1cccc(O)c1C2=O	-51.6%	-23.8%	-73.5*	-84.1*	?	?
Cc1ccc(CCNS(=O)(=O)c2ccc3c(c2)CCN3C(=O)CCC(=O)O)cc1	5.9%	1.5%	.	.	1.1%	i
c1ccc(-c2nccc(-c3ccco3)n2)nc1	-34.5%	18.6%	?	-67.4*	-19.7%	i
CC(NCc1cc(Br)ccc1OCC(=O)NCc1ccccc1)c1ccccc1 (stereo not drawn)	-89.4%	-27.3%	-7.6	-0.1	12.6µM*	?
CC(=O)Nc1cc(-c2cccc(F)c2)cn2c(-c3ccc(F)c(Cl)c3)cnc12	-46.3%	-29.6%	-2.7	-15.1	17.8µM*	?
CC1(C)[C@H]2CC[C@]3(C)[C@@H](C(=O)C=C4[C@@H]5C[C@@](C)(C(=O)O)CC[C@]5(C)CC[C@]43C)[C@@]2(C)CC[C@@H]1O	.	-0.1%	.	.	.	.
O=C(Nc1ccn(CCCNC2CCN(Cc3ccccc3)CC2)c(=O)n1)OCc1ccccc1	6.31µM*	?	-4.4	-4.6	-1.1%	?
COc1cc2c(Oc3ccc4[nH]c(C)cc4c3F)ncnc2cc1OCCCN1CCCC1	.	34.3µM*	.	.	.	.
CCCC[n+]1ccn(C2=C([O-])c3ccccc3C(=O)/C2=N\S(=O)(=O)c2ccc(Br)cc2)c1	-43.7%	-11.2%	1.5	-4.8	6.31µM*	?
COC(c1ccccc1)(c1ccccc1)[C@H](Oc1nc(C)cc(C)n1)C(=O)O	.	-7.8%	.	.	.	i
CNC(=O)c1c(I)c(NC(=O)CCCCC(=O)Nc2c(I)c(C(=O)O)c(I)c(C(=O)NC)c2I)c(I)c(C(=O)O)c1I	.	-4.5%	.	.	.	i
COc1ccc(S(=O)(=O)N2CCCN(CCC(=O)Nc3cccc(C(F)(F)F)c3)CC2)cc1	0.5%	2.5%	4.3	0.5	-10.8%	i
Cc1cnc(C)c(-c2cc(F)cc3c2OC(CNC(=O)c2cc(Cl)ccc2F)C3)n1 (stereo not drawn)	.	.	.	.	.	i
COc1cccc(-c2cnc3c(NC(C)=O)cc(-c4cccc(C(=O)NCCN(C)C)c4)cn23)c1	12.6µM*	?	-13.4	-8.6	?	?
CC(C)NC(=O)c1cn(C2CCC(NC(=O)C(C)(C)C)CC2)nn1 (stereo not drawn)	.	.	.	.	.	i
SMILES	HepG2 viability	ATXN2 expr inh	Six1-Eya2 blk	CtBP-E1A inh	TGFb SMAD3 inh	S2 tox
CC(C)(C)NC(=O)C(c1ccc(-c2ccccc2)cc1)N(C[C@H]1CC[C@@H]([C@@H]2CC[C@H](CO)O2)O1)C(=O)c1ccc(-c2ccccc2)cc1 (stereo partly drawn)	-2.2%	?	-13.6	-6.8	?	.
CC(=O)O[C@H]1C(=O)[C@@]2(C)[C@H]([C@H](OC(=O)c3ccccc3)[C@]3(O)C[C@H](OC(=O)[C@H](O)C(NC(=O)c4ccccc4)c4ccccc4)C(C)=C1C3(C)C)[C@]1(OC(C)=O)CO[C@@H]1C[C@@H]2O (stereo partly drawn)	-9.1%	-25.0%	-4.9	-2.6	?	?
COc1ccc(C2c3ccc4ccccc4c3Oc3ncn(CCCO)c(=N)c32)cc1OC (stereo not drawn)	-120.4%	?	4.0	3.3	11.2µM*	?
CN(C)c1cc2c(c(N(C)C)c1)C(=O)c1ccccc1C2=O	-28.4%	-8.6%	-80.9*	-80.8*	-4.7%	?
CC(=C/c1ccccc1)/C=N/NC(=O)c1nnn(-c2nonc2N)c1CN1CCC(C)CC1	-28.7%	-33.4%	-8.1	-1.2	-11.2%	?
C=C1C(=O)c2sccc2C(c2ccc(OC)c(OC)c2)C1COC(C)=O (stereo not drawn)	4.47µM*	?	-16.6	-17.1	0.708µM*	.
CCC1CN(CCNC(=O)C2CCCCN2C)Cc2cc(OC)ccc2O1 (stereo not drawn)	.	.	.	.	.	i
O=C(C=P(c1ccccc1)(c1ccccc1)c1ccccc1)c1ccccc1-c1ccccc1C(=O)C=P(c1ccccc1)(c1ccccc1)c1ccccc1	1.58µM*	?	-3.4	-29.6	1µM*	.
S=C(Nc1cc(Cl)cc(Cl)c1)NC1CCN(Cc2ccccc2)CC1	15.8µM*	?	-10.4	-6.8	?	?
Cn1nnnc1SCc1ccc(C(=O)Nc2nccs2)cc1	-1.3%	46.5%	-70.4*	-79.7*	?	i
COc1cc(=O)n2c(c1C(=O)N(C)Cc1nonc1C)CCN(Cc1cccc3ccccc13)CC2	.	.	.	.	.	i
COc1ccc(CN2[C@@H](CC(=O)O)c3ccc(/C=C/C(=O)O)cc3S2(=O)=O)cc1	27.9%	.	.	.	12.4%	.
O=C(CCC(=O)Nc1ccc(Br)cc1)N/N=C/c1cc([N+](=O)[O-])ccc1O	5.5%	?	-2.6	-15.2	5.1%	i
COC1CCC(N(C(=O)C2CCC(C)CC2)c2cc(C3=CCCCC3)sc2C(=O)O)CC1 (stereo not drawn)	.	-0.9%	.	.	.	.

Screening data (PubChem BioAssay)
